The panel holds about 83,000 compounds, 20% with a hit somewhere; the sample as a whole holds those more often.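 Growth was measured after 48 h exposure to one concentration of compound in 96-well plates. Values under 10 count as active.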 Calls of active or inactive are those of the source.
Test system: HL-60(TB) leukemia
Test: NCI-60 one-dose screen, 48 h (100 = growth as untreated, 0 = no growth, -100 = all killed)
Details: 10 µM unless noted

Row | SMILES | growth
1 | C=C1C(=O)O[C@H]2[C@H]1CC/C(COC(=O)NCc1cc(OC)cc(OC)c1)=C\CC[C@@]1(C)O[C@@H]21 | -20.1% (active)
2 | CC/C=C\C[C@H](O)C/C=C1/C(=O)C=C[C@@H]1C/C=C\CCCC(=O)OC | -12.3% (active)
3 | CC(=O)Oc1ccc(C2OC(c3ccc4ccccc4c3OC(C)=O)=NN2C(C)=O)c(OC(C)=O)c1 (centres undefined) | -30.7% (active)
4 | CCCCNC(=O)c1ccc2c(c1)nc(-c1ccccc1)n2C1CCCCC1 | 115% (inactive)
5 | CCC([N+](=O)[O-])S(=O)(=O)c1ccc(C)cc1 (centres undefined) | 132% (inactive)
6 | O=C(O)c1cc(C(F)(F)F)cc(C(F)(F)F)c1 | 88.2% (inactive)
7 | CC(=O)Nc1cc2c3c(cccc3c1)-c1ccccc1-2 | 0.506% (active)
8 | COc1ccc(NC(=O)c2nc(-c3cc(OC)c(OC)c(OC)c3)n(-c3cccc4ccccc34)n2)cc1OC | 10% (inactive)
9 | COc1cc(-c2nc(SCCC(C)C)nc(Nc3ccccc3)c2C#N)cc(OC)c1OC | 83.9% (inactive)
10 | COc1ccc(C(=S)N2CCN(c3ccc(Cl)cc3)CC2)cc1 | 89.7% (inactive)
11 | COC(=O)c1ccc(C)cc1 | 106% (inactive)
12 | O=C(Nc1cc(C(F)(F)F)cc(C(F)(F)F)c1)Nc1ccc(OCc2nnc(-c3ccc(Cl)cc3)o2)c(F)c1 | 5.4% (active)
13 | CCC(=O)Oc1ccc2ccccc2c1 | 103% (inactive)
14 | CS(=O)(=O)c1nccc(-c2c(-c3cccc(OCc4ccc(F)cc4)c3)nc3sccn23)n1 | 43.7% (inactive)
15 | Cc1nc2c(c(=O)[nH]1)C(c1ccccc1)c1ccc3ccccc3c1O2 (centres undefined) | -2.8% (active)
16 | C=C1C(=O)O[C@H]2[C@H]1CC/C(COC(=O)NCc1c[nH]c3ccccc13)=C\CC[C@@]1(C)O[C@@H]21 | -46.8% (active)
17 | COC(=O)c1nc(=S)[nH]c(C(=O)OC)c1C(=O)c1ccc(Cl)c(Cl)c1 | 101% (inactive)
18 | CCCCCCCCc1ccc(CCC(N)(CO)CO)cc1 | -14.1% (active)
19 | COc1ccc(C/C(C)=C(/c2ccc(OCCN3CCCCCC3)cc2)c2ccc(OC(=O)c3ccccc3)cc2)cc1 | 68.7% (inactive)
20 | O=C(NCCCl)NCCN1c2nc3ccccc3cc2Sc2cc3ccccc3nc21 | 24.3% (inactive)

Row | SMILES | growth
21 | COc1cc(/C=C/C(=O)c2ccc(Cl)cc2)ccc1OS(=O)(=O)c1ccc(C)cc1 | 75.2% (inactive)
22 | CC(C)C1=NOC(=O)C1=Cc1cn(-c2ccccc2)nc1-c1ccc(F)cc1 | -34.9% (active)
23 | N#C/C(=C\c1ccc2c(c1)OCO2)n1nnc2ccccc21 | -10.9% (active)
24 | CC/C(=C(/c1ccc(Cl)cc1)c1ccc(OCCN2CCCCC2)cc1)c1ccc(OC)cc1 | 24% (inactive)
25 | C=C1C(=O)O[C@H]2[C@H]1CC/C(COC(=O)c1ccc(C(=O)O)s1)=C\CC[C@@]1(C)O[C@@H]21 | -31.4% (active)
26 | Cc1cccc(C)c1N1C(c2ccccc2)=NNC12C=CC(=O)c1c(O)cccc12 (centres undefined) | 61.2% (inactive)
27 | O=C1C(Cl)=C(Nc2ccc(S(=O)(=O)N3CCOCC3)cc2)C(=O)c2ccccc21 | -17.7% (active)
28 | CNC(=O)c1cc(Oc2ccc3c(c2)sc2nc(-c4ccc(NC(=O)Nc5ccc(Cl)c(C(F)(F)F)c5)cc4)cn23)ccn1 | 32.2% (inactive)
29 | NS(=O)(=O)c1ccc(NCC(=O)Nc2ccc(-c3nc4ccccc4s3)cc2)cc1 | 33.4% (inactive)
30 | CSc1ncc(C)c(Nc2ccc(Cl)cc2)n1 | 112% (inactive)
31 | COc1cc(OC)cc(C(=O)Nc2cc(-c3cccnc3)nc(NCCCN3CCOCC3)n2)c1 | 86.5% (inactive)
32 | O=C1OCC2=C1C(c1ccc(Cl)c(Cl)c1)c1cc3c(cc1N2CCO)OCCO3 (centres undefined) | -18.9% (active)
33 | C=CCCCCOc1ccccc1-c1cnc(OCCCCC=C)n1C | 66.5% (inactive)
34 | Cc1cc(C(=O)c2ccccc2)cc(C)c1O | 31.3% (inactive)
35 | Clc1cc(Cl)c(OCC#CI)cc1Cl | 47.6% (inactive)
36 | Cn1c(=O)c2c(nc(N3CCCC3)n2C)n(C)c1=O | 95.4% (inactive)
37 | CCCn1c(=S)sc2c(Cl)nc(C)nc21 | 130% (inactive)
38 | O=C(Nc1ccc(I)cc1F)c1cc(F)ccc1O | -30.7% (active)
39 | NS(=O)(=O)c1ccc(CN=C2NC(=O)S/C2=C\c2ccc(Br)cc2)cc1 | 97.5% (inactive)

— PubChem BioAssay (NCI)
